{"source": "PubChem BioAssay AID588850", "about": "(Sanford-Burnham Center for Chemical Genomics, 2011)", "note": "Values joined by “and” are separate entries in the source; they are usually repeats but may differ in a detail not shown here. Identical values can stand only once. Screen size: about 360,000 compounds; about 3,100 (0.86%) were called active.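 How the source made its calls: active means at least 50% inhibition at 5 µM, scaled per plate between neutral and stimulator controls; inactive means the rest.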 The full list was thinned out, with actives kept by preference.", "data": [{"experiment": "inhibitors of PAF-induced NF-kB signaling, primary screen, cell-based, GFP fluorescence, uHTS (AID 588850);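 further: PAF is a Pseudomonas aeruginosa culture filtrate used as stimulus; plate controls were PAF-stimulated DMSO wells for no effect and unstimulated DMSO wells for full effect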", "settings": "KKLEB NF-kB-GFP reporter, GFP fluorescence overnight, at 5 µM, stronger effect = higher value", "values": [{"smiles": "O=C(O)CCc1nc2cc(Cl)ccc2n(Cc2ccccc2)c1=O", "inhibition": "2.1% (inactive)"}, {"smiles": "O=C(Nn1cc(C(=O)N2CCN(c3ccccc3F)CC2)c2ccccc2c1=O)c1cnccn1", "inhibition": "-8.3% (inactive)"}, {"smiles": "COc1ccc(S(=O)(=O)/N=C2\\C=C(NS(=O)(=O)c3ccccc3)C(=O)c3ccccc32)cc1", "inhibition": "45% (inactive)"}, {"smiles": "S=c1[nH]nc(-c2ccco2)n1/N=C/c1ccc(Br)s1", "inhibition": "5.5% (inactive)"}, {"smiles": "N#CCCC(C#N)(c1cccnc1)N1CCOCC1", "note": "(configuration not stated)", "inhibition": "-15.6% (inactive)"}, {"smiles": "CC(C(=O)N1CCc2ccccc21)N(C)CC(=O)Nc1ccc(F)cc1", "note": "(configuration not stated)", "inhibition": "-12% (inactive)"}, {"smiles": "C=CC(=O)Nc1ccc(Nc2ccnc(Nc3ccc(N4CCN(C)CC4)cc3)n2)cc1", "inhibition": "55.6% (active)"}, {"smiles": "Cn1cnnc1SCC(=O)Nc1ccc(N2CCOCC2)cc1", "inhibition": "-8.2% (inactive)"}, {"smiles": "O=S(=O)(c1ccc(-c2ccno2)s1)N1CCCCC1", "inhibition": "7.2% (inactive)"}, {"smiles": "CCOC(=O)c1c(-c2ccccc2)oc2cc(Br)c(O)c(C=O)c12", "inhibition": "68.5% (active)"}, {"smiles": "COc1cc(/C=C/C(=O)O)cc(S(=O)(=O)Nc2ccccc2C(=O)NCCc2ccccc2)c1OC", "inhibition": "-10.9% (inactive)"}, {"smiles": "CN(C)C(=O)Cn1c(=O)n(S(=O)(=O)c2ccccc2)c2ccccc21", "inhibition": "5.9% (inactive)"}, {"smiles": "Cc1cc(C)nc(S/C=C/C(=O)c2ccccc2)n1", "inhibition": "71.8% (active)"}, {"smiles": "COCCNC(=O)c1ccc2c(c1)ncn2-c1ccc(C)c(Cl)c1", "inhibition": "-3.6% (inactive)"}, {"smiles": "O=C(/C=C/c1ccc(Cl)c([N+](=O)[O-])c1)c1ccc(O)cc1", "inhibition": "66.4% (active)"}, {"smiles": "COc1ccc(/C=C/C(=O)NC(=S)NN2CCCCC2c2cccnc2)cc1", "note": "(configuration not stated)", "inhibition": "-13% (inactive)"}, {"smiles": "Cc1ccc(NC(=O)Nc2nnc(-c3ccncc3)s2)cc1", "inhibition": "68% (active)"}, {"smiles": "Clc1ccc2c(c1)C1=C(C(c3ccncc3)O2)C(c2ccc(Br)cc2)n2ncnc2N1", "note": "(configuration not stated)", "inhibition": "52.7% (active)"}, {"smiles": "Cc1ccc(S(=O)(=O)N2C[C@H]3n4c(=O)ccc(=O)n4C[C@H](OC(=O)NC4CCCC4)[C@@]3(O)C2)cc1", "inhibition": "-0.9% (inactive)"}, {"smiles": "Cc1ccc(/C=N/NC(=O)COc2ccccc2-c2ccccc2)cc1", "inhibition": "51.1% (active)"}, {"smiles": "Cc1cc(-c2n[nH]c(=S)n2/N=C/C(Br)=C/c2ccccc2)n[nH]1", "inhibition": "87.5% (active)"}, {"smiles": "CCCN(CCC)C(=S)Nc1cc(C(=O)OC)ccc1C(=O)OC", "inhibition": "10.8% (inactive)"}, {"smiles": "CC(C)c1ccc2c(c1)c(SC(C)(C)C)c(CC(C)(C)C(=O)O)n2Cc1ccc(Cl)cc1", "inhibition": "63.4% (active)"}, {"smiles": "CCCN(c1ccc(C(C)C)cc1)S(=O)(=O)c1c(C)[nH]c(=O)[nH]c1=O", "inhibition": "-4.9% (inactive)"}, {"smiles": "Cc1cccc(CS(=O)(=O)c2ncc(Cl)c(C(=O)Nc3ccc(F)cc3)n2)c1", "inhibition": "81.7% (active)"}, {"smiles": "COc1cccc(CCNC(=O)COc2cccc3c2OC(C)(C)C3)c1", "inhibition": "17.3% (inactive)"}, {"smiles": "Cc1ccc(S(=O)(=O)CCC(=O)Nc2nnc(CC(C)C)s2)cc1", "inhibition": "8.1% (inactive)"}, {"smiles": "COc1cc(C2CC(=O)Oc3cc(OC)c(OC)c(OC)c32)cc(OC)c1OC", "note": "(configuration not stated)", "inhibition": "-6.8% (inactive)"}, {"smiles": "COCCN(C(=O)CCC(=O)Nc1ccccn1)C(C(=O)NCCC(C)C)c1ccc(OC)cc1", "note": "(configuration not stated)", "inhibition": "-7.9% (inactive)"}, {"smiles": "COc1ccc(C(C(=O)NCc2ccccc2)N(Cc2cccs2)C(=O)c2cnccn2)cc1", "note": "(configuration not stated)", "inhibition": "-3.9% (inactive)"}, {"smiles": "Cc1c(Nc2nc3ccccc3nc2NS(=O)(=O)c2cccs2)c(=O)n(-c2ccccc2)n1C", "inhibition": "9.5% (inactive)"}, {"smiles": "Cc1noc(C)c1S(=O)(=O)Nc1cc(C(F)(F)F)ccc1N1CCOCC1", "inhibition": "2.4% (inactive)"}, {"smiles": "CC(=O)N1c2ccc(S(=O)(=O)NCCC(=O)N(C)C3CCCCC3)cc2CC1C", "note": "(configuration not stated)", "inhibition": "3.2% (inactive)"}, {"smiles": "Cc1cccc(NC(=O)c2nc(S(=O)(=O)Cc3ccccc3)ncc2Cl)c1", "inhibition": "89.1% (active)"}, {"smiles": "Cc1ccc(S(=O)(=O)N2CCCC2CO)cc1", "note": "(configuration not stated)", "inhibition": "-11% (inactive)"}, {"smiles": "Cc1ccc(C(=O)N/C(=C\\c2cccs2)C(=O)NCCc2ccccn2)cc1C", "inhibition": "5.1% (inactive)"}, {"smiles": "C1=C(N2CCOCC2)/C(=C/c2nc3ccccc3[nH]2)CC1", "inhibition": "0.9% (inactive)"}, {"smiles": "O=C(CSc1nc(C2CC2)nc2ccccc12)Nc1ccc2c(c1)OCCO2", "inhibition": "42.7% (inactive)"}, {"smiles": "COc1cc(OC)c(C(=O)NNC(=O)c2ccccc2-n2cccc2)cc1OC", "inhibition": "-9.9% (inactive)"}, {"smiles": "O=C(Nc1cccc2ccccc12)NC1CC1", "inhibition": "-3.5% (inactive)"}, {"smiles": "CC(C)CC1(C(=O)NCc2ccccn2)C=CCN1C(=O)c1ccccc1", "note": "(configuration not stated)", "inhibition": "-3.1% (inactive)"}, {"smiles": "C=CCN1C=C(C(=O)c2ccccc2)C(=O)CC1", "inhibition": "3.5% (inactive)"}, {"smiles": "Cc1cccc(C)c1NC(=O)CCS(=O)(=O)c1cccc2nsnc12", "inhibition": "-15.6% (inactive)"}, {"smiles": "C[C@H]1Cn2cnc(C(=O)N[C@H](C)c3ccccc3)c2C(=O)N1", "inhibition": "-3.8% (inactive)"}, {"smiles": "C#C[C@]1(O)CC[C@H]2[C@@H]3CCC4=CC(=O)CC[C@@H]4[C@H]3CC[C@@]21CC", "inhibition": "3.1% (inactive) and 6.1% (inactive)"}, {"smiles": "CC(=O)OCC(COC(C)=O)OC(C)=O", "inhibition": "-7.3% (inactive)"}, {"smiles": "CC(OC(=O)CNC(=O)c1ccc(Cl)c([N+](=O)[O-])c1)C(=O)NCc1ccco1", "note": "(configuration not stated)", "inhibition": "5.2% (inactive)"}, {"smiles": "COc1ccc(C(CC(=O)c2ccccc2)S(=O)(=O)c2ccccc2)cc1", "note": "(configuration not stated)", "inhibition": "-3.5% (inactive)"}, {"smiles": "CC1(C(=O)O)CCN1C(=O)/C=C/c1ccccc1", "note": "(configuration not stated)", "inhibition": "11.9% (inactive)"}, {"smiles": "CCN(C(=O)CSc1nnnn1-c1ccccc1OC)C1CCS(=O)(=O)C1", "note": "(configuration not stated)", "inhibition": "6% (inactive)"}, {"smiles": "CCOC(=O)CN1C(=O)C(O)(CC(=O)c2ccccn2)c2ccccc21", "note": "(configuration not stated)", "inhibition": "13% (inactive)"}, {"smiles": "CN(CC(=O)Nc1ccc(OC(F)(F)F)cc1)C(=O)C1CCC1", "inhibition": "6.5% (inactive)"}, {"smiles": "COc1ccccc1NS(=O)(=O)c1ccc(C(=O)N2CCN(c3ccccc3O)CC2)cc1", "inhibition": "6.4% (inactive)"}, {"smiles": "CC1CCCC(NC(=O)COC(=O)c2ccccc2C(=O)N(C)C2CCCCC2)C1C", "note": "(configuration not stated)", "inhibition": "17.7% (inactive)"}, {"smiles": "COC(=O)C1=C(C)NC2=C(C(=O)c3ccccc32)C1c1ccc(-c2ccc(C(=O)O)cc2)o1", "note": "(configuration not stated)", "inhibition": "76.6% (active)"}, {"smiles": "O=C(CNC(=O)N1CC(=O)Nc2ccccc21)Nc1ccc(Br)cc1F", "inhibition": "-4.5% (inactive)"}, {"smiles": "Cc1ccc(C)c(NC(CC(=O)c2ccccc2)C(=O)OCC(=O)c2cccs2)c1", "note": "(configuration not stated)", "inhibition": "-4.5% (inactive)"}]}]}
